# Screening results as filed in PubChem BioAssay.
# Only some compounds are listed: those with a hit (about 3.2% of all), similar ones and a draw of the others.
# APOBEC3A inh: inhibitors of human APOBEC3A DNA deaminase; P31941; recombinant A3A, FAM/TAMRA ssDNA deamination fluorescence; inhibition, % at 20 µM; 330,000 compounds, 0.41% hits; AID 493011;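 active means at least 40% inhibition at 20 µM here, with at most 30% in a related deaminase screen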;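 further: plate controls were A3A with DMSO for no effect and wells lacking A3A enzyme for full effect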
# AHR activator: human AHR activation; activation, % at 5 µM; AID 2796; 320,000 compounds, 2.5% hits; P35869; AHR-responsive luciferase reporter cells, luminescence; in the data active means activation above about 47%;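 further: 0% = vehicle wells and 100% = reference agonist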
# APOBEC3G inh: blocks human APOBEC3G single-stranded DNA deamination. inhibition, % at 20 µM. recombinant A3G, ssDNA deamination FAM/TAMRA fluorescence. AID 493012. 330,000 compounds, 0.28% hits. Q9HC16;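 active means inhibition of at least 40% at 20 µM, with no more than 30% in the related APOBEC3A deaminase screen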;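 further: plate controls were DMSO wells with A3G for no effect and wells lacking A3G enzyme for full effect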
# NTR1 ag: activates human neurotensin receptor 1; NTR1-U2OS beta-arrestin-GFP spot imaging, agonist mode; AID 493036; activation, % at 20 µM; P30989; 330,000 compounds, 0.17% hits;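 active means activation at or above 40% of the spot to cytoplasm intensity ratio, with at least 20 cells analyzed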;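 further: 0% = DMSO without peptide and 100% = 100 nM NTR1 peptide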
# Target sequence (P30989 whole entry, looked up): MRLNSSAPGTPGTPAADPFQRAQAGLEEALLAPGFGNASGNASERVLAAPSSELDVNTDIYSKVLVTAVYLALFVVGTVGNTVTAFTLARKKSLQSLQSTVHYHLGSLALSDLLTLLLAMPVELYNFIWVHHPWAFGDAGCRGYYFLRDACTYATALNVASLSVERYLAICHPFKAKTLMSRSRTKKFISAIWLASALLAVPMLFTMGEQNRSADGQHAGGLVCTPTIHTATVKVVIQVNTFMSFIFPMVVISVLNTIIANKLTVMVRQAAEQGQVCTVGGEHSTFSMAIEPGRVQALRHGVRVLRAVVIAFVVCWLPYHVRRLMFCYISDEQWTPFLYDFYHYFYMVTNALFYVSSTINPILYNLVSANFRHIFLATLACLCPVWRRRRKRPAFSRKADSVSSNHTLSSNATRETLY
# * marks the source's active call; other numbers are inactive results; · = no result given.
SMILES,APOBEC3A inh,AHR activator,APOBEC3G inh,NTR1 ag
CSc1ccccc1NC(=O)Cn1nnc(-c2ccc(S(C)(=O)=O)cc2)n1,-4,4,-9,1
COc1cccc(C(=O)Nc2ccncc2)c1,0,5,1,0
Cc1cccc(N2CCN(C(=O)C3CCC(CNS(=O)(=O)c4cccs4)CC3)CC2)c1C (stereo not drawn),-1,-1,-7,8
CC(=O)/C(N=Nc1cc(C)ccc1O)=C(\C)O,8,56*,3,0
COC(=O)CCC(=O)Nc1cccc([N+](=O)[O-])c1,-2,1,14,2
CS(=O)(=O)c1ccc(Cl)c(NC(=O)CCl)c1,3,0,3,1
COc1cc([N+](=O)[O-])ccc1NC(=O)COC(=O)c1ccc(NC(N)=O)cc1,8,0,-3,3
CC(=O)Nc1cc2nn(-c3ccccc3)nc2cc1Cl,-4,57*,-5,-2
Cc1nccc2oc(=O)c(NC(=O)c3ccc(Cl)cc3)cc12,0,-4,-5,2
N=c1n(CCN2CCCCC2)c2ccccc2n1CC(=O)c1cccc([N+](=O)[O-])c1,-3,46,-4,1
CCN1CCCC1CNC(=O)c1cc2cc(F)ccc2[nH]1 (stereo not drawn),-2,67*,-6,-1
Fc1ccccc1-n1cn[nH]c1=S,-3,1,-11,1
CC1CCc2sc(-c3n[nH]c(=S)o3)cc2C1 (stereo not drawn),-4,4,-9,-1
O=C(Nc1ccc2c(c1)OCCO2)c1ccccc1,2,3,-2,-2
N/C(=N\OC(=O)c1cccc2ccccc12)c1cccc([N+](=O)[O-])c1,5,15,1,1
O=C(/C(=C/O)N=Nc1cccc(C(F)(F)F)c1)c1ccccc1,1,75*,-6,0
Cc1ccc(NC2CCCN(C(=O)c3cccnc3)C2)cc1C (stereo not drawn),-4,48*,-8,-1
COc1ccc(C2=NN(C(=O)CSc3nc4ncc(Cl)cc4[nH]3)C(c3ccco3)C2)cc1 (stereo not drawn),1,47*,-5,4
O=C(O)CCNc1nc(-c2ccccc2)nc2ccccc12,-5,15,-7,0
CCOC(=O)C(C(=O)OCC)N(C#N)c1nc(OC)nc(N(C)C)n1,2,-2,-3,-2
COc1cccc(N2[C@@H](CC(C)=O)c3ccccc3S2(=O)=O)c1,-2,4,-1,-5
Cc1cccc(NC(=O)c2cc(N3CCOCC3)nc3ccccc23)c1,-6,22,-5,-1
CCCN(CCC)CCCNC(=O)Cn1cnc2sc(C)c(S(=O)(=O)N3CCOCC3)c2c1=O,0,-1,-6,-1
COc1ccc(NC(=S)Nc2ccccc2)cc1,-3,1,-3,1
COc1cccc2sc(Nc3nnc(-c4ccccc4Cl)o3)nc12,-3,63*,-8,6
SMILES,APOBEC3A inh,AHR activator,APOBEC3G inh,NTR1 ag
O=C(NNC(=S)Nc1ccc(F)cc1)c1ccccc1OC(F)F,-3,92*,-6,-1
CCC(=O)Nc1nn(C)c2nc3c(C)cccc3cc12,-1,1,-2,2
CN1CCC(N(C)S(=O)(=O)c2ccc(NC(=O)COc3ccc(Cl)cc3)cc2)CC1,3,4,1,-1
Cc1nc(C)c(-c2csc(Nc3cccnc3)n2)s1,-4,94*,-7,2
CCC(C)(C)C1CCC(=NNC(=S)Nc2cccnc2)CC1 (stereo not drawn),-4,69*,-5,1
CCc1c(C)c(C#N)c2[nH]c3ccccc3n2c1=S,-2,59*,30,6
CCN1Cc2c(/C=C/c3ccccc3)nc3ccc(OC)cc3c2N(c2cccc(Cl)c2)C1,-2,65*,-10,3
CCCOc1ccc(NC(=O)CC2Nc3ccccc3NC2=O)cc1 (stereo not drawn),6,13,-2,4
O=C(CSc1nnnn1-c1ccccc1)N1CCCc2ccccc21,-8,8,-5,2
CCOc1ccc(NC(=O)c2ccc(Cn3nc(C)cc3C)o2)cc1,3,47*,-5,1
Clc1ccc(-c2csc(N/N=C\c3cccnc3)n2)cc1,27,-2,-8,7
Cc1c(Cl)c([N+](=O)[O-])nn1Cc1ccc(C(=O)N/N=C\c2cccc(Br)c2)o1,-1,55*,-6,1
CCOc1cc(-c2ccc(N)c(OCC)c2)ccc1N,-1,50*,-6,0
COCc1cc(C)nc(OCC(=O)N/N=C/c2ccc(-c3cc([N+](=O)[O-])ccc3Cl)o2)c1C#N,-3,11,-4,12
O=C(OCCNc1nc(-c2ccccc2)nc2ccccc12)c1cccnc1,-1,48*,-9,6
Cc1ccc(Nc2nc(N)c([N+](=O)[O-])c(NCc3ccco3)n2)cc1C,0,64*,-4,12
CCOc1ccc(C(C)NC(=O)C2CCC2)cc1 (stereo not drawn),4,1,-4,0
COc1ccc(-c2cc(-c3ccc(Br)cc3)nc3ncnn23)cc1OC,-5,54*,-4,1
O=C(N/N=C\c1ccccc1)c1cccc(C(=O)N/N=C\c2ccccc2)n1,0,70*,-15,-1
C=CCn1c(=O)c(C(=O)Nc2ccccc2O)c(O)c2ccccc21,-1,63*,-5,13
Cc1nc(NC(N)=S)sc1C(=O)Nc1ccccc1,-4,105*,-2,1
COc1ccc(Nc2cc(C)nc3c(C)cccc23)cc1OC,4,68*,19,-1
CC(C)C[C@H](NC(=O)c1nc[nH]c1C(=O)NC(c1ccccc1)c1ccccc1)C(=O)OC(C)(C)C,-1,10,-4,22
COc1ccc2nc(NC(=O)C3CCCN(S(=O)(=O)c4cccs4)C3)sc2c1 (stereo not drawn),-4,71*,-6,-2
O=C(Nc1ccc(NC(=O)c2ccco2)cc1)c1ccco1,3,-4,-5,0
SMILES,APOBEC3A inh,AHR activator,APOBEC3G inh,NTR1 ag
Cc1nc2ccccc2c2oc(C(=O)NC3CC3)cc12,1,65*,1,4
C(=N\Nc1ccccc1)/c1nc2ccccc2s1,4,69*,1,3
Cc1nc(-c2ccccn2)sc1C(=O)Nc1ccc(F)cc1,-5,118*,-5,1
CC(C)n1cnc2c(Nc3cccc(Cl)c3)nc(NCCCO)nc21,-2,69*,-8,-2
COc1ccc(N=Cc2oc3ccc4ccccc4c3c2O)cc1,-5,58*,-13,-1
CC(=O)Nc1cccc(-c2nc3ccc(NC(C)=O)cc3[nH]2)c1,1,6,0,-1
Fc1ccc(NC(=S)Nc2cc(-c3ccccc3)[nH]n2)cc1Cl,1,53*,-3,15
Cc1onc(-c2ccccc2Cl)c1NC(=O)NCc1cccs1,-2,-1,-7,-1
COc1ccc2c(c1)[nH]c1c(N3CCN(Cc4ccc5c(c4)OCO5)CC3)ncnc12,-1,12,-8,43*
Cc1ccc(-c2nc(N/N=C/c3cccnc3)c3ccccc3n2)cc1,-2,62*,-6,9
COc1cccc(CNCCNC(=O)c2nonc2N)c1,4,0,-4,2
Cc1ccccc1/C=C1\CCCc2ccccc2C1=O,-4,13,-4,2
Cc1ccc(/C=N/Nc2cccc3cccnc23)c(O)c1,1,60*,-1,15
CC(OC(=O)CCCN=C1NS(=O)(=O)c2ccccc21)C(=O)c1ccccc1 (stereo not drawn),0,59*,-11,0
Cc1ccc(-c2ccc(C(=O)Nc3cccc(F)c3)o2)c2ccccc12,-3,35,-10,0
